CHX counter – affects cycloheximide protein synthesis inhibition readout, counter-screen; hit rate 12% among 300,000; max response, %; cell reporter, cycloheximide protein synthesis inhibition counterscreen; in the data active = max response mostly above about 13%, no sharp cut-off; inactive = mostly below about 14%; note: read at 38.3 µM for the half of the compounds with a filed dose
Shiga inhibitor – inhibitors of Shiga toxin in Vero cells; inhibition, % at 38.7 µM; Vero cells, Shiga toxin protein synthesis inhibition reporter; AID 2315; hit rate 9.2% among 290,000; in the data active = inhibition mostly above about 28%, no sharp cut-off; inactive = mostly below about 43%
NS1 function inh – influenza NS1 inhibition. Potency, µM (titrated, usually from 46.1 µM). hit rate 0.4% among 270,000; note: actives are rising curves; nearly all actives have a fitted effect of over 50% in size
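Recovery from NS1-induced slow growth read by OD600 in budding yeast switched to galactose assay medium (pH 6.0, -URA) at 1:100 dilution. Compound 23 nl per well; the matching strain lacking NS1 serves as control.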
LmPK inh – inhibitors of Leishmania mexicana pyruvate kinase; Potency, µM (series often up to 57.5 µM), hits mostly inhibitors; hit rate 0.37% among 290,000; Q27686; purified LmPK, Kinase-Glo ATP luminescence, 1 h; active = well fitted curve in the direction sought with a large enough effect; inconclusive = small, poorly fitted or top-dose-only effect, or another doubt; inactive = no such curve, though single readings can be large; an effect the other way counts as inactive or inconclusive
Target sequence (Q27686 whole entry, looked up): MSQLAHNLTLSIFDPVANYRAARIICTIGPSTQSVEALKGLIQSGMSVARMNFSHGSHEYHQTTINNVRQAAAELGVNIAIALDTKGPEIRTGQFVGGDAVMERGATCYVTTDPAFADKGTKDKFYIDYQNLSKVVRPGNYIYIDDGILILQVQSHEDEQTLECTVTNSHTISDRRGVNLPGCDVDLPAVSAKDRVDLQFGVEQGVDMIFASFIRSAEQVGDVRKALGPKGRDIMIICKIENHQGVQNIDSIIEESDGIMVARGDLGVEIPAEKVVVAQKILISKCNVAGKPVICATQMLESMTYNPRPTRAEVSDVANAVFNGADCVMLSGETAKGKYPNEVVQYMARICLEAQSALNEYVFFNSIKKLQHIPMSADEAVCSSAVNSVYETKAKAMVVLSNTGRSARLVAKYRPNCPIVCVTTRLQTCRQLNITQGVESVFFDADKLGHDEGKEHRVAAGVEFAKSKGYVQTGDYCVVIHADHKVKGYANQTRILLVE
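In 50 mM imidazole pH 7.2 with 7 mM MgCl2, LmPK (0.1 nM) turned over PEP (0.5 mM) and ADP (0.1 mM) for 1 h at room temperature. Luciferase read-out of ATP.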
Tb PYK inh – blocks Trypanosoma brucei pyruvate kinase | Q57TT1 | TbPYK enzyme, Kinase-Glo Plus ATP luminescence, 45 min | Potency, µM (series often up to 76.8 µM), most hits filed as inhibitors | hit rate 0.12% among 410,000; active = well fitted curve in the direction sought with a large enough effect; inconclusive = small, poorly fitted or top-dose-only effect, or another doubt; inactive = no such curve, though single readings can be large; an effect the other way counts as inactive or inconclusive; note: nearly all actives have a fitted effect of over 50% in size
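TbPYK + substrate in 50 mM TEA pH 7.2, 100 mM KCl, 10 mM MgCl2, 0.05% BSA, 0.01% Tween-20; cpd pinned; ADP 130 uM final; 45 min RT; Kinase-Glo Plus 10 min; luminescence endpoint.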
SARS PLP yeast – blocks SARS-CoV papain-like protease in a yeast assay; S. cerevisiae expressing SARS-CoV PLpro, growth rescue; Potency, µM (top dose mostly 32.9 µM), usual class: activators; hit rate 0.19% among 330,000; note: nearly all actives have a fitted effect of over 55% in size
Large screens that a line does not name were inactive. Only a selection was taken, and hits are over-represented in it overall. Unless noted, calls come from the whole dose curve.

c1ccc(-c2nccc(-c3ccco3)n2)nc1	Shiga inhibitor 42
C/C(=N\S(=O)(=O)c1ccc(C)cc1)NC(=S)Nc1ccc(C)cc1	CHX counter 40, Shiga inhibitor 118
O=C(c1ccncc1)N1N=C(c2ccc(Cl)cc2)CC1c1ccccc1O (configuration not stated)	CHX counter 45, Shiga inhibitor 116
CCN(CC)c1nn2c(=O)c(C(=O)NCc3ccc(F)cc3)cnc2s1	none (no result: CHX counter, Shiga inhibitor, NS1 function inh, LmPK inh, SARS PLP yeast)
O=C(Cc1ccccc1)Nc1ncccc1Cl	none (no result: CHX counter, Shiga inhibitor, NS1 function inh, LmPK inh, SARS PLP yeast)
COc1ccc(N2C(=O)CC(Sc3nnnn3-c3ccc(F)cc3)C2=O)cc1 (configuration not stated)	none
CC(C)Oc1cc(O)c2c(=O)c(-c3ccc(O)cc3)coc2c1	CHX counter 30, Shiga inhibitor 82
FC(F)(F)c1ccc(-c2csc(-c3ccno3)n2)cc1	CHX counter 38.9, Shiga inhibitor 83.5
Cc1ccc(C(C)NC(=S)NC2CCCCC2)c(C)c1 (configuration not stated)	none
COc1ccc(NC(=O)COC(=O)C2=COCCO2)cc1OC	none (no result: NS1 function inh)
O=C(N/N=C/c1cccnc1)c1cccc(Cl)c1	CHX counter 28, Shiga inhibitor 33
CCOc1ccc(CN2CCN(S(=O)(=O)c3ccc(Cl)cc3)CC2)cc1	none (no result: CHX counter, Shiga inhibitor, NS1 function inh, LmPK inh, SARS PLP yeast)
CCOc1ccc(-c2nc(C#N)c(NCc3ccc4c(c3)OCO4)o2)cc1	none
O=C(N/N=C1\CC(c2ccccc2)Oc2ccccc21)c1ccc(O)cc1 (configuration not stated)	CHX counter 40, Shiga inhibitor 118
O=C(c1ccccc1)N1CC(COc2ccccc2)OC(c2cccnc2)O1 (configuration not stated)	CHX counter 16
COc1ccc(NC(=O)c2ccc(S(=O)(=O)N(C)C)cc2)cc1OC	none
Fc1ccc(CN2CCCN(Cc3nc(-c4ccc5c(c4)OCO5)no3)CC2)cc1	CHX counter 14.7
CCc1ccc(NC(=O)C(=O)NCC2CCCO2)cc1 (configuration not stated)	CHX counter 45.7, Shiga inhibitor 101.2 (no result: NS1 function inh)
CC(C)(C)[C@H](NC(=O)c1ccc(N)c(Cl)c1)C(=O)N1CCC[C@H]1C(=O)N[C@H](C#N)Cc1nn[nH]n1	none (no result: CHX counter, Shiga inhibitor, NS1 function inh, LmPK inh, Tb PYK inh)
c1coc(Cn2c(-c3ccco3)nc3ccccc32)c1	CHX counter 17, Shiga inhibitor 45
CCN1C(=O)[C@@H]2[C@H](C1=O)[C@@H]1C(=O)Nc3ccccc3C(=O)N1[C@@H]2c1ccc(Br)cc1	none (no result: CHX counter, Shiga inhibitor, NS1 function inh, LmPK inh)
COc1ccccc1C(=O)Nc1ccc2c(c1)nc1n2CCSC1	CHX counter 24, Shiga inhibitor 60
O=C(Nc1ccc(F)cc1)Oc1ccc[nH]c1=O	CHX counter 16, Shiga inhibitor 24
CCN(CC(=O)Nc1cc(Cl)ccc1C)C(=O)c1oc2ccc(OC)cc2c1C	none (no result: CHX counter, Shiga inhibitor, NS1 function inh, LmPK inh)
Cc1cccc(Nc2nc3c(S(=O)(=O)c4ccc(Br)cc4)nnn3c3ccsc23)c1C	none (no result: CHX counter, Shiga inhibitor, NS1 function inh, LmPK inh, SARS PLP yeast)
COc1ccc(-c2cccc(C(=O)Nc3ccc(C)cc3)c2)cc1	none
O=C(CSc1nc2ccccc2[nH]1)NCc1ccccc1	CHX counter 36, Shiga inhibitor 68
O=C(c1ccc2nc(N3CCCCC3)sc2c1)N1CCN(c2ccccn2)CC1	CHX counter 23
Nc1nc2[nH]cc(CCc3ccc(C(=O)NC(CCC(=O)O)C(=O)O)cc3)c2c(=O)[nH]1 (configuration not stated)	none (no result: CHX counter, Shiga inhibitor, NS1 function inh, LmPK inh, SARS PLP yeast)
Cc1ccc(CNC(=O)CS(=O)(=O)c2ccccc2)cc1	CHX counter 26
COc1ccccc1CNC(=O)Nc1ccc2c(c1)N(C)C(=O)c1ccccc1S2	none (no result: CHX counter, Shiga inhibitor, NS1 function inh, LmPK inh, SARS PLP yeast)
Cc1nn2c(C)c(C(=O)N3CCN(c4ccc(Cl)cc4)CC3)cnc2c1-c1ccc(F)cc1	none (no result: CHX counter, Shiga inhibitor, NS1 function inh, LmPK inh, SARS PLP yeast)
Cc1snc(SCC(=O)c2ccc(F)cc2)c1C#N	CHX counter 34, Shiga inhibitor 105 (no result: NS1 function inh)
Cc1ccc(-c2nc(C=Nc3ccccc3)c(O)o2)cc1	CHX counter 51, Shiga inhibitor 85 (no result: NS1 function inh)
CSCC[C@H](NC(=O)[C@H]1CC[C@H](CNC(=O)[C@@H](N)Cc2ccccc2)CC1)C(=O)O	none
Cc1ccccc1C(=O)Nc1nnc(SC(C)C)s1	CHX counter 30 (no result: NS1 function inh)
Cc1nnc(NC(=O)c2ccccc2Br)s1	CHX counter 23.7, SARS PLP yeast inconclusive
O=c1c(O)c(-c2ccc(O[C@@H]3O[C@H](CO)[C@@H](O)[C@H](O)[C@H]3O)c(O)c2)oc2cc(O)cc(O)c12	none (no result: NS1 function inh, LmPK inh, Tb PYK inh, SARS PLP yeast)
Cc1ccc(NC(=O)CSc2nc(N)c3cc4c(nc3n2)CCCC4)cc1	CHX counter 33, Shiga inhibitor active
Cc1ccc(/C(O)=C2/C(=O)C(=O)N(c3ccccn3)C2c2ccc(F)cc2)cc1 (configuration not stated)	CHX counter 19.4
COc1ccccc1N1CCN(/N=C/C=C\c2ccccc2[N+](=O)[O-])CC1	CHX counter 43, Shiga inhibitor 45 (no result: NS1 function inh)
C=CCN(c1ccccc1)S(=O)(=O)c1ccc2c(c1)N(C(C)=O)CCO2	none
CCC(C)NC(=O)c1sc2nc(C)c(C(=O)Nc3ccc(C)cc3C)c(-c3ccccc3Cl)c2c1N (configuration not stated)	none (no result: CHX counter, Shiga inhibitor, NS1 function inh, LmPK inh, SARS PLP yeast)
O=C(Nc1nc(-c2ccccc2)cs1)NC1CCCCC1	CHX counter 34.3, Shiga inhibitor 48.4
O=C1CC(c2nnc(Cc3ccccc3Cl)o2)CN1c1ccccc1 (configuration not stated)	none (no result: CHX counter, Shiga inhibitor, NS1 function inh, LmPK inh, SARS PLP yeast)
COc1ccc(OCCCC(=O)ON=C(N)c2ccccc2Cl)cc1	none (no result: CHX counter, Shiga inhibitor, NS1 function inh, LmPK inh)
O=C(N/N=C/c1ccc(Cl)cc1Cl)c1n[nH]c2c1CCCC2	CHX counter 20.7, Shiga inhibitor 67.2
CCOC(=O)N1CCC(=NNC(N)=O)C1	none (no result: CHX counter, Shiga inhibitor, NS1 function inh, LmPK inh, SARS PLP yeast)
CC(C)C(=O)N1c2nc(C(C)C)nn2C2(CCCCC2)[C@@H]2CCCC[C@@H]21	none (no result: CHX counter, Shiga inhibitor, NS1 function inh, LmPK inh, SARS PLP yeast)
CCCCn1c(-c2ccccc2)cnc1SCC(=O)NCCc1ccc(OC)c(OC)c1	CHX counter 21, Shiga inhibitor 132
CC(=O)c1ccc(N2CCN(C(=O)Nc3cn(CC(C)C)c(=O)c4ccccc34)CC2)cc1	none (no result: CHX counter, Shiga inhibitor, NS1 function inh, LmPK inh, SARS PLP yeast)
Cc1cnc(C(=O)OCC(=O)Nc2ccc(Cl)cc2)cn1	none
O=C(c1ccc2c(c1)OCCO2)N1CCN(Cc2ccccc2)CC1	CHX counter 15.3
CC1CCCC(C)N1C(=O)COC(=O)c1ccc(S(=O)(=O)N(C)c2ccccc2)cc1 (configuration not stated)	none (no result: CHX counter, Shiga inhibitor, NS1 function inh, LmPK inh)
O=C(Cc1ccccc1F)Nc1nc(-c2ccc(F)c(F)c2)cs1	CHX counter 19, Shiga inhibitor 62
Cc1cc(NC(=O)Nc2ccc(Cl)cc2)no1	CHX counter 26.8 (no result: Shiga inhibitor)
CCCCNC(=O)c1cc2cccc([N+](=O)[O-])c2[nH]1	CHX counter 22
COc1ccc(CC(=O)Nc2nc3c(s2)CCCC3)cc1	none (no result: CHX counter, Shiga inhibitor, NS1 function inh, LmPK inh, SARS PLP yeast)
COc1cccc(-c2nnc(-c3ccccc3[N+](=O)[O-])o2)c1	CHX counter 41, Shiga inhibitor 93
O=C(Nc1ccnn1C1CCN(C(=O)Cc2ccccc2F)CC1)C1CC1	none
O=C(Cn1nnc(-c2ccc(N3CCOCC3)cc2)n1)OC1CCCCC1	none
Oc1cccc2ccc(SSc3ccc4cccc(O)c4n3)nc12	none (no result: CHX counter, Shiga inhibitor, LmPK inh, Tb PYK inh, SARS PLP yeast)
CCN(c1ccccc1)S(=O)(=O)c1cc([N+](=O)[O-])ccc1N	CHX counter 28.4, Shiga inhibitor 58.3
O=C1Nc2ccccc2/C1=N/N=C/c1cccc(O)c1	CHX counter 48.8, Shiga inhibitor 48.4
O=C(c1cc2ccccc2o1)c1cccs1	CHX counter 50, Shiga inhibitor 82
O=C(Cc1ccc([N+](=O)[O-])cc1)c1c(O)cc(O)cc1O	CHX counter 16

High-throughput results as filed in PubChem.
